# Screening data from PubChem.
# The list is not random: actives were taken first. Their share in the collection is about 2.9%.
# GALC G270D up = raises human GALC G270D mutant activity in cells; hit rate 0.1% among 45,000; AID 1159614; 145M-Twi-hGALC-G270D cells (Twitcher mouse brain line with human GALC G270D), HMU-beta-Gal fluorescence, 48 h; P54803; Potency, µM (series often up to 57.5 µM), most hits filed as activators; note: potency is the fitted concentration of half-maximal effect; 0% is about no effect; nearly all actives have a fitted effect of over 65% in size
#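 Fluorogenic HMU-b-Gal hydrolysis (0.1 mM final, pH 5.2 citrate-phosphate with 1 mg/mL sodium taurocholate; carbonate stop buffer) measures mutant GALC activity after compound treatment of live 145M-Twi Twitcher brain cells stably carrying human GALC-G270D, with wild-type GALC line alongside; activation sought.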
# B2AR arrestin ag = ADRB2 beta-arrestin recruitment; P07550; HTLA Tango cells, beta-arrestin recruitment, luciferase luminescence, 18 h; Potency, µM (series often up to 46.1 µM), actives largely listed as activators; 44,000 tested, under 10 active; AID 1347077;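 note: potency is the fitted concentration of half-maximal effect; 0% = DMSO and full agonism = EC100 isoproterenol or metaproterenol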
#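 Ligand-induced beta-arrestin recruitment to recombinant beta2-AR is measured via a tTA-driven luciferase reporter in Tango cells after 18 hr compound exposure at 37 degrees C. Concentrations span up to 46 microM.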
# DRV1 agonist = agonists of human resolvin D1 receptor DRV1 (GPR32); O75388; CHO-K1 GPR32 beta-arrestin PathHunter luminescence, 90 min; zero percent set by DMSO-only wells; activation, % at 76.9 µM; hit rate 2.5% among 48,000;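 active = activation of at least 60% and not above a set upper limit, about 1 call in 100 departs from these limits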; note: 0% is about no effect
#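 Engineered CHO-K1 line co-expressing GPR32-ProLink and EA-beta-arrestin. Compound treatment lasted 90 min at 37 °C. Luminescence was recorded after 1 h with substrate at ambient temperature, relative to DMSO basal wells.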
# PTAP-TSG101 blk = blocks PTAP binding to human TSG101, validation; 44,000 tested, under 10 active; Fluorescence polarization, FITC-PTAP peptide/Tsg101, 20 min; Potency, µM (titrated, usually from 115 µM), hits mostly inhibitors; note: potency is the fitted concentration of half-maximal effect; 0% is about no effect
# Target sequence (Q99816 whole entry, looked up): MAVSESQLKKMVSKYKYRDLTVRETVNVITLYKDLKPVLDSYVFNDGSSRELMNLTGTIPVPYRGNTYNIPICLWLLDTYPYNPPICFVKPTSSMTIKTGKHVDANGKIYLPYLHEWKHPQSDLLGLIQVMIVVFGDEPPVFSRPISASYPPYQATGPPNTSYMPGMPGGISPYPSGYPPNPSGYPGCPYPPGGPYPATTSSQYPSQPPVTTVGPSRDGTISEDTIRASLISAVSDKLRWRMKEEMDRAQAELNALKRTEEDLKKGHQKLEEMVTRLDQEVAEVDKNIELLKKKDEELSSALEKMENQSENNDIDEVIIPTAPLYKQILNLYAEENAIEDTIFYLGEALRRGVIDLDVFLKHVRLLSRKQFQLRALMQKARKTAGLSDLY
#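 qHTS FP binding, 20 min r.t.: 10 uM Tsg101 domain + 50 nM FITC-PTAP peptide, pH 7.5 HEPES buffer with TCEP and EDTA.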
# The depositor's hits bear a star; i = inactive; u = inconclusive; x = no result shown. Unless noted, calls come from the whole dose curve; as a rule, active = well fitted curve in the direction sought with a large enough effect; inconclusive = small, poorly fitted or top-dose-only effect, or another doubt; inactive = no such curve, though single readings can be large; an effect the other way counts as inactive or inconclusive.
SMILES,GALC G270D up,B2AR arrestin ag,DRV1 agonist,PTAP-TSG101 blk
O=C1c2[nH]nc(-c3ccc(F)cc3)c2C(c2ccccc2F)N1c1ccccc1 (centres undefined),i,i,108*,i
CCN(CC)S(=O)(=O)c1ccc2c(c1)N(CC(=O)NCCCN1CCN(c3cc(Cl)ccc3C)CC1)C(=O)CO2,i,i,78*,i
O=C(COc1ccccc1[N+](=O)[O-])Nc1cccc(-c2nc3ccccc3s2)c1,i,u,84*,i
COc1ccc(OC)c(NC(=O)Cn2cnc3ccc(S(=O)(=O)N4CCC(C)CC4)cc3c2=O)c1,i,i,-14,i
CC(C)(C)CC(C)(C)c1ccc(OCC(=O)Nc2ccc(S(=O)(=O)Nc3ncccn3)cc2)cc1,i,i,-3,i
Cc1ccc(C)c(NC(=O)Nc2cccc(-c3cn4cccnc4n3)c2)c1,i,i,80*,i
O=C(CCCn1c2ccccc2c(=O)c2ccccc21)Nc1cccc(Cl)c1,i,i,16,i
CCCCC(=O)O[C@]1(C(=O)CO)[C@@H](C)C[C@H]2[C@@H]3CCC4=CC(=O)C=C[C@]4(C)[C@@]3(F)[C@@H](O)C[C@@]21C,i,x,15,x
Cc1ccc(NC(=O)c2cc(S(=O)(=O)NCCc3ccc(Cl)cc3)ccc2F)cc1,i,i,36,i
COc1ccc(Cn2ccc3nc(C)c(C(=O)NCc4ccc(F)cc4)cc3c2=O)cc1,i,i,63*,i
CC(=O)Nc1ccc(NS(=O)(=O)c2ccc3[nH]c4c(c3c2)CCCCC4)cc1,i,i,80*,i
Cc1ccc(NS(=O)(=O)c2ccc3nc(-c4ccccc4)[nH]c3c2)c(Cl)c1,i,i,104*,i
CC1CCCN(CCCNC(=O)c2cc3c(Cl)nc4ccccc4c3s2)C1 (centres undefined),i,i,-3,i
Clc1ccc(C(Cn2ccnc2)OCc2ccc(Sc3ccccc3)cc2)c(Cl)c1 (centres undefined),i,x,-10,x
CCc1ccc(NCc2cc3ccc(OC)cc3n(CC(=O)Nc3ccccc3C)c2=O)cc1,i,i,-12,i
COc1cc(CNCCSc2nnnn2C)cc(Cl)c1OCc1ccccc1,i,i,89*,i
Cc1cc(Nc2cccc(C(F)(F)F)c2)nc2ccc(NC(=O)Cc3ccc(Cl)cc3)cc12,i,i,19,i
C=Cc1ccc(Cn2c(C(=O)O)c(CNCCc3ccco3)c3ccc(C)cc32)cc1,i,i,88*,i
CCc1ccccc1S(=O)(=O)Cc1ccc(C(=O)NCc2ccc(Cl)cc2)o1,i,i,u,i
CC(=O)c1ccc(N2CCN(C(=O)C3CCCN(S(=O)(=O)c4ccc(Br)s4)C3)CC2)cc1 (centres undefined),i,i,25,i
Cc1ccc(S(=O)(=O)NCCc2csc3nc(-c4ccccc4F)nn23)cc1C,i,i,105*,i
CC(C)c1ccc(NC(=O)Cn2nnc(C(=O)NCc3ccc4c(c3)OCO4)c2N)cc1,i,i,-8,i
Cc1ccc(NC(=O)Cn2c(=O)ccc3cc(S(=O)(=O)N4CCC(C)CC4)ccc32)cc1C,i,i,70*,i
Cc1cccc(NS(=O)(=O)c2ccc3nc(-c4ccccc4)[nH]c3c2)c1C,i,i,86*,i
Cc1ccc(OCC(=O)Nc2c(Cl)ccc3nsnc23)cc1C,i,i,84*,i
SMILES,GALC G270D up,B2AR arrestin ag,DRV1 agonist,PTAP-TSG101 blk
O=C(Nc1ccc(F)c(Cl)c1)C1CCCN1S(=O)(=O)c1ccc(F)cc1 (centres undefined),i,i,83*,i
CCC(=O)N1CCc2cc(S(=O)(=O)NCc3ccc(C)cc3)ccc21,i,i,18,i
COc1cccc(CNCCSc2nnnn2C)c1OCc1ccc(Cl)cc1,i,i,116*,i
Cc1cc(NC(=O)C2CCN(S(=O)(=O)c3ccc(Br)s3)CC2)ccc1Br,i,i,76*,i
CCCSCCCNC(=O)C1CCN(C(=O)c2cc3sccc3n2C)CC1,i,i,-5,i
O=C(NC1CCCCC1)c1cc(Nc2cccc(C(F)(F)F)c2)nc2ccccc12,i,i,7,i
COc1ccc(S(=O)(=O)Cc2ccc(C(=O)NC3CCCCC3)o2)cc1,i,i,89*,i
C=CCc1ccccc1OCCSc1nc(-c2cccs2)nc2cc(=O)[nH]n12,x,i,86*,i
Cc1cc(C)c2oc(-c3cccc(NC(=O)COc4ccccc4Cl)c3C)nc2c1,i,i,-2,i
COc1ccc2c(CNCCc3ccco3)c(C(=O)O)n(Cc3ccccc3)c2c1,i,i,-7,i
CCOCCCNC(=O)c1c[nH]c2ccc(S(=O)(=O)Nc3cccc(Cl)c3C)cc2c1=O,i,i,65*,i
Cc1cc(NC(=O)C2CCCN(S(=O)(=O)c3ccc(Br)s3)C2)ccc1Br (centres undefined),i,i,-14,i
CN1C(=O)C(C)(C)c2cc(S(=O)(=O)N3CCCC3C(=O)Nc3ccc(F)cc3)ccc21 (centres undefined),i,i,-2,i
O=C(NC1CCCCC1)c1c[nH]c2ccc(S(=O)(=O)Nc3ccccc3F)cc2c1=O,i,i,101*,i
CCc1ccccc1NS(=O)(=O)c1ccc2[nH]cc(C(=O)NC3CCCC3)c(=O)c2c1,i,i,106*,i
Cc1ccc(NC(=O)C2CCN(S(=O)(=O)c3cccc4nonc34)CC2)cc1C,i,i,101*,i
CCN(CC)CCOc1ccccc1C(=O)CCc1ccccc1,i,x,107*,x
O=C(CO)[C@@H](O)[C@H](O)[C@@H](O)CO,i,x,7,x
N#Cc1c(-n2ncnc2-c2ccc(F)cc2)sc2c1CCCCC2,i,i,69*,i
Cc1cccc(CNS(=O)(=O)c2ccc(-c3coc(C)n3)cc2)c1,i,i,98*,i
O=C(Cc1ccc(Cl)cc1)Nc1ccc2oc(-c3ccccc3)nc2c1,i,i,13,i
CC/C=C(\C(=O)N[C@@H]1C(=O)N2C(C(=O)OCOC(=O)C(C)(C)C)=C(COC(N)=O)CS[C@H]12)c1csc(N)n1,i,x,-24,x
[O-][n+]1ccccc1SSc1cccc[n+]1[O-],i,x,4,x
CN1Cc2cc(C(=O)N3CCC(C4CCNCC4)CC3)ccc2N[C@@H](CC(=O)O)C1=O,i,x,10,x
CCC1CCc2nc3sc(C(=O)Nc4cccc(F)c4)c(N)c3cc2C1 (centres undefined),i,i,14,i
SMILES,GALC G270D up,B2AR arrestin ag,DRV1 agonist,PTAP-TSG101 blk
O=C(CCCl)NCc1ccccc1,i,x,-15,x
CCN(CC)S(=O)(=O)c1ccc2c(c1)N(CC(=O)N1CCN(c3cc(Cl)ccc3C)CC1)C(=O)CO2,i,i,-8,i
Cc1cc(Nc2cccc(Cl)c2)nc2ccc(NC(=O)c3cccnc3)cc12,i,i,60*,i
CCc1ccc(NC(=O)COC(=O)CCCC2=NS(=O)(=O)c3ccccc3N2)cc1,i,i,64*,i
COc1ccc(C(=O)COC(=O)c2cc(-c3ccccc3)nc3c(C)cccc23)cc1,i,i,-7,i
COc1ccccc1CCNC(=O)C(=O)NCC(c1ccco1)S(=O)(=O)c1ccc(C)cc1 (centres undefined),7.9µM*,i,-20,i
